Test results published in PubChem BioAssay (NCI).
Values joined by “and” are separate entries in the source; they are usually repeats but may differ in a detail not shown here. Equal entries are not always repeated. The panel holds about 83,000 compounds, 20% with a hit somewhere; the sample as a whole holds those more often.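 Cells were grown in 96-well plates and exposed to the test compound at a single concentration for 48 hours; results are reported as percent growth, with values below 10 considered active.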 Active and inactive are the calls of the source.

The compounds below were run on EKVX NSCLC (assay: NCI-60 one-dose screen, 48 h (100 = growth as untreated, 0 = no growth, -100 = all killed)). Conditions: 10 µM unless noted.

| SMILES | growth |
| --- | --- |
| COC(=O)[C@@]12OC[C@]34[C@H]([C@@H](O)[C@@H]1O)[C@@]1(C)[C@H](O)C(=O)C=C(C)[C@@H]1C[C@H]3OC(=O)C(OC(C)=O)[C@@H]24 (some centres undefined) | -43.6% (active) |
| NC(=S)N/N=C/c1ccc(Cl)s1 | 76.6% (inactive) |
| CCC(CC)COC(=O)c1ccc(O)c(O)c1 | 93.7% (inactive) |
| CCOc1ccc(-c2nc3ccc(-c4nc5ccc(N6CCN(C)CC6)cc5[nH]4)cc3[nH]2)cc1 | -75.5% (active) |
| Nc1nc(N)c2c(ccc3c2ccn3Cc2cccc([N+](=O)[O-])c2)n1 | -93.8% (active) |
| O[C@H]1[C@H]2c3cc4c(cc3CN3CCC(=C[C@@H]1O)[C@H]23)OCO4 | 37.2% (inactive) |
| O=C1C=CC(=O)N1C1c2ccccc2-c2ccccc21 | 105% (inactive) |
| COc1ccc(N=N/N=c2\sc3cc(OC)ccc3n2C)cc1 | 74.8% (inactive) |
| C1=C(c2ccccc2)C(c2ccc(OCCN3CCCCC3)cc2)Oc2ccccc21 (centres undefined) | 69.1% (inactive) |
| CC1SC(=S)N(c2ccc(Cl)cc2)C1=O (centres undefined) | 87.8% (inactive) and 89.7% (inactive) |
| Oc1ccc(/C=N/NC(=S)Nc2ccccc2)nc1 | 32.6% (inactive) |

What follows are compounds tested on SN12C renal in the same assay as above. Conditions: 10 µM unless noted.

| SMILES | growth |
| --- | --- |
| Cc1cc(C(C)(CC(C)C)c2ccc(O)c(C)c2)ccc1O | 85.6% (inactive) |
| O=C1c2cccnc2-c2nccc3c2c1nc1cc(Br)ccc13 | 11.5% (inactive) and -70.9% (active) |
| NC(=S)N/N=C\c1nccc2c(C(F)(F)C(F)(F)C(F)(F)F)cccc12 | 15.6% (inactive) |
| N#CSCc1ccc(Cl)c(CSC#N)c1 | 33.1% (inactive) |
| CC(=O)Nc1cccc2cc(O)ccc12 | 107% (inactive) and 94.4% (inactive) and 97.2% (inactive) |
| O=C1c2ccccc2C(=O)c2sc(Nc3ccc(Cl)cc3)nc21 | -80.3% (active) |
| CCCCCC(CCCCC)C(=O)O | 98.8% (inactive) |
| CN(C)c1ccc(C(=C2C=CC(=[N+](C)C)C=C2)c2ccc(N(C)C)cc2)cc1 (tested in a mixture with another compound) | -48.3% (active) |
| Nc1ncnc2c1ncn2C1OC(CO)C(O)C1O (centres undefined) | 103% (inactive) and 90.3% (inactive) and 97.5% (inactive) |
| Oc1c(Br)cc(Cl)cc1C(c1cc(Cl)cc(Br)c1O)C(Cl)(Cl)Cl | 10.8% (inactive) |
| CC1OC(OC2C(OC3CCC4(C)C(CCC5(C)C4CC=C4C6CC(C)(C)CCC6(CO)C(O)CC45C)C3(C)C)OC(C(=O)O)C(OC3OC(COC4OC(CO)C(O)C(O)C4O)C(O)C(O)C3O)C2O)C(O)C(O)C1O (centres undefined) | -77.7% (active) |
| O=Nc1ccccc1N=O | 71.6% (inactive) |
| CN(Cc1cnc2nc(N)nc(N)c2n1)c1ccc(C(=O)NC(CCC(=O)O)C(=O)O)cc1 (centres undefined) | 26.9% (inactive) |
| CCCCCCCCCCCCCCNCc1ccccc1 | 79% (inactive) |
| O=C(Nc1cccc(Br)c1)Oc1ccc(Cl)c2cccnc12 | 44.7% [100 µM] (inactive) |
| Cc1ccc2c(ccc3c[n+]4c5ccccc5ccc4n32)c1 | 5.27% (active) |
| CCC(c1cccc(O)c1)C(CC)c1cccc(O)c1 (centres undefined) | 68.5% (inactive) |

| SMILES | growth |
| --- | --- |
| CN(C)c1ccc(N=Nc2cccc3ccccc23)cc1 | 92.9% (inactive) |
| CCOC(=O)/C=C/c1ccc([N+](=O)[O-])o1 | 85.5% (inactive) |
| Cc1cc2nc(CS)[nH]c2cc1C | 102% (inactive) |
| CCCCCCC(C)c1ccccc1O (centres undefined) (tested in a mixture with another compound) | 106% (inactive) |
| Oc1c(Br)c(Br)c(O)c(Br)c1Br | 113% (inactive) |
| COC(=O)[C@@]12OC[C@]34[C@H]([C@@H](O)[C@@H]1O)[C@@]1(C)[C@H](O)C(=O)C=C(C)[C@@H]1C[C@H]3OC(=O)C(OC(C)=O)[C@@H]24 (some centres undefined) | -17.5% (active) |
| NC(=S)N/N=C/c1ccc(Cl)s1 | 101% (inactive) |
| CCC(CC)COC(=O)c1ccc(O)c(O)c1 | 45.8% (inactive) |
| CCOc1ccc(-c2nc3ccc(-c4nc5ccc(N6CCN(C)CC6)cc5[nH]4)cc3[nH]2)cc1 | -91.4% (active) |
| Nc1nc(N)c2c(ccc3c2ccn3Cc2cccc([N+](=O)[O-])c2)n1 | -83.6% (active) |
| O[C@H]1[C@H]2c3cc4c(cc3CN3CCC(=C[C@@H]1O)[C@H]23)OCO4 | 18.8% (inactive) |
| O=C1C=CC(=O)N1C1c2ccccc2-c2ccccc21 | 94.2% (inactive) |
| COc1ccc(N=N/N=c2\sc3cc(OC)ccc3n2C)cc1 | 89% (inactive) |
| C1=C(c2ccccc2)C(c2ccc(OCCN3CCCCC3)cc2)Oc2ccccc21 (centres undefined) | 55.3% (inactive) |
| CC1SC(=S)N(c2ccc(Cl)cc2)C1=O (centres undefined) | 93% (inactive) and 85.6% (inactive) |
| Oc1ccc(/C=N/NC(=S)Nc2ccccc2)nc1 | 20.2% (inactive) |
